Data as given in the supplement of paper PMC10077471.
Over roughly 1,900 compounds, “excess over highest single agent (ExcessHSA) synergy score, 6x6 matrix” has its median near -83; the lowest 2% begin near -370. What follows is part of a selection rich in the lowest values, with near analogues and random picks from the rest.

tested on: NCI-H446; assay: excess over highest single agent (ExcessHSA) synergy score, 6x6 matrix; higher = less synergy (more negative = stronger synergy); settings: 72 h; CellTiter-Glo viability

| SMILES | excess over highest single agent |
| --- | --- |
| COc1ccc(Nc2cc(-c3cnc(N)nc3)nc(N3CCOCC3)n2)cn1 + Cc1sc2c(c1C)C(c1ccc(Cl)cc1)=N[C@@H](CC(=O)OC(C)(C)C)c1nnc(C)n1-2 [NCGC00250412-19] | 3.49 |
| CO[C@@H]1[C@H](N(C)C(=O)c2ccccc2)C[C@H]2O[C@]1(C)n1c3ccccc3c3c4c(c5c6ccccc6n2c5c31)C(=O)NC4 + Cc1sc2c(c1C)C(c1ccc(Cl)cc1)=N[C@@H](CC(=O)OC(C)(C)C)c1nnc(C)n1-2 [NCGC00250412-19] | -207 |
| COc1cccc2c1[C@]13CCN(CC4CC4)[C@H](C2)[C@]1(OC)CCC(=O)C3 + Cc1sc2c(c1C)C(c1ccc(Cl)cc1)=N[C@@H](CC(=O)OC(C)(C)C)c1nnc(C)n1-2 [NCGC00250412-19] | -55 |
| Cc1ccccc1C(C(=O)NC1CCCCC1)N(C(=O)CNc1ccc(C#N)cc1)c1cccc(F)c1 (centres undefined) + Cc1sc2c(c1C)C(c1ccc(Cl)cc1)=N[C@@H](CC(=O)OC(C)(C)C)c1nnc(C)n1-2 [NCGC00250412-19] | -209 |
| CC(C)CC(=O)Nc1n[nH]c2c1CN(C(=O)C1CCN(C)CC1)C2(C)C + Cc1sc2c(c1C)C(c1ccc(Cl)cc1)=N[C@@H](CC(=O)OC(C)(C)C)c1nnc(C)n1-2 [NCGC00250412-19] | -619 |
| COc1cccc2c1C(=O)c1c(O)c3c(c(O)c1C2=O)C[C@@](O)(C(=O)CO)C[C@@H]3O[C@H]1C[C@H](N)[C@@H](O)[C@H](C)O1 + Cc1sc2c(c1C)C(c1ccc(Cl)cc1)=N[C@@H](CC(=O)OC(C)(C)C)c1nnc(C)n1-2 [NCGC00250412-19] | -433 |
| CCOc1cc(/C=C2/C(=O)N(c3ccccc3)N=C2C)cc(Cl)c1OCC(=O)OC + Cc1sc2c(c1C)C(c1ccc(Cl)cc1)=N[C@@H](CC(=O)OC(C)(C)C)c1nnc(C)n1-2 [NCGC00250412-19] | 76.6 |
| COc1c(C)cnc(Cn2cnc3c(Cl)nc(N)nc32)c1C + Cc1sc2c(c1C)C(c1ccc(Cl)cc1)=N[C@@H](CC(=O)OC(C)(C)C)c1nnc(C)n1-2 [NCGC00250412-19] | -371 |
| COc1ccc2[nH]c([S+]([O-])Cc3ncc(C)c(OC)c3C)nc2c1 (centres undefined) + Cc1sc2c(c1C)C(c1ccc(Cl)cc1)=N[C@@H](CC(=O)OC(C)(C)C)c1nnc(C)n1-2 [NCGC00250412-19] | 45.9 |
| Clc1ccc(-c2nc3sccn3c2C=NOCc2ccc(Cl)c(Cl)c2)cc1 + Cc1sc2c(c1C)C(c1ccc(Cl)cc1)=N[C@@H](CC(=O)OC(C)(C)C)c1nnc(C)n1-2 [NCGC00250412-19] | -98.8 |
| CO[C@@H]1[C@H](N(C)C(=O)c2ccccc2)C[C@H]2O[C@]1(C)n1c3ccccc3c3c4c(c5c6ccccc6n2c5c31)C(=O)NC4=O + Cc1sc2c(c1C)C(c1ccc(Cl)cc1)=N[C@@H](CC(=O)OC(C)(C)C)c1nnc(C)n1-2 [NCGC00250412-19] | -113 |
| CN(C)CCN(C)C(=O)c1ccc(NC(=O)Nc2ccc(-c3nc(N4CCOCC4)c4ccn(CC(F)(F)F)c4n3)cc2)cc1 + Cc1sc2c(c1C)C(c1ccc(Cl)cc1)=N[C@@H](CC(=O)OC(C)(C)C)c1nnc(C)n1-2 [NCGC00250412-19] | -272 |
| COc1cccc2c1C(=O)c1c(O)c3c(c(O)c1C2=O)C[C@@](O)(C(=O)CO)C[C@@H]3O[C@H]1C[C@H](N)[C@H](O)[C@H](C)O1 + Cc1sc2c(c1C)C(c1ccc(Cl)cc1)=N[C@@H](CC(=O)OC(C)(C)C)c1nnc(C)n1-2 [NCGC00250412-19] | -176 |
| COc1cc(Oc2ccnc3cc(OC)c(OC)cc23)ccc1NC(=O)NC(C)c1nccs1 (centres undefined) + Cc1sc2c(c1C)C(c1ccc(Cl)cc1)=N[C@@H](CC(=O)OC(C)(C)C)c1nnc(C)n1-2 [NCGC00250412-19] | -83.5 |
| CC(C)(N)C(=O)N[C@H](COCc1ccccc1)C(=O)N1CCC2(CC1)CN(S(C)(=O)=O)c1ccccc12 + Cc1sc2c(c1C)C(c1ccc(Cl)cc1)=N[C@@H](CC(=O)OC(C)(C)C)c1nnc(C)n1-2 [NCGC00250412-19] | -36 |
| CS(=O)(=O)N1CCc2c(-c3cnc(N)nc3)nc(N3CCOCC3)nc21 + Cc1sc2c(c1C)C(c1ccc(Cl)cc1)=N[C@@H](CC(=O)OC(C)(C)C)c1nnc(C)n1-2 [NCGC00250412-19] | -391 |
| COc1ccc2cc(-c3nc(-c4ccc([S+](C)[O-])cc4)[nH]c3-c3ccncc3)ccc2c1 (centres undefined) + Cc1sc2c(c1C)C(c1ccc(Cl)cc1)=N[C@@H](CC(=O)OC(C)(C)C)c1nnc(C)n1-2 [NCGC00250412-19] | -100 |

| SMILES | excess over highest single agent |
| --- | --- |
| CN[C@@H]1C[C@H]2O[C@@](C)([C@@H]1OC)n1c3ccccc3c3c4c(c5c6ccccc6n2c5c31)C(=O)N[C@H]4O + Cc1sc2c(c1C)C(c1ccc(Cl)cc1)=N[C@@H](CC(=O)OC(C)(C)C)c1nnc(C)n1-2 [NCGC00250412-19] | -378 |
| CC(C)(O)CCc1ccc(OCc2cc(-c3cccc(OC(F)F)c3)c3ncccc3c2)cc1 + Cc1sc2c(c1C)C(c1ccc(Cl)cc1)=N[C@@H](CC(=O)OC(C)(C)C)c1nnc(C)n1-2 [NCGC00250412-19] | 48.5 |
| N=C1S/C(=C\c2ccc(-c3ccc4c(c3)C(=O)NC4=O)o2)C(=O)N1c1ccc(Br)cc1 + Cc1sc2c(c1C)C(c1ccc(Cl)cc1)=N[C@@H](CC(=O)OC(C)(C)C)c1nnc(C)n1-2 [NCGC00250412-19] | 122 |
| O=C(O)C(=O)O.[NH-]C1CCCCC1[NH-].[Pt+2] (centres undefined) + Cc1sc2c(c1C)C(c1ccc(Cl)cc1)=N[C@@H](CC(=O)OC(C)(C)C)c1nnc(C)n1-2 [NCGC00250412-19] | -135 |
| Nc1ccc(C(=O)c2cc3c(ccc4ccccc43)[nH]2)cc1 + Cc1sc2c(c1C)C(c1ccc(Cl)cc1)=N[C@@H](CC(=O)OC(C)(C)C)c1nnc(C)n1-2 [NCGC00250412-19] | -275 |
| CC(=O)O[C@@]12CO[C@@H]1C[C@H](O)[C@@]1(C)C(=O)[C@H](O)C3=C(C)[C@@H](OC(=O)[C@H](O)[C@@H](NC(=O)OC(C)(C)C)c4ccccc4)C[C@@](O)([C@@H](OC(=O)c4ccccc4)[C@H]21)C3(C)C + Cc1sc2c(c1C)C(c1ccc(Cl)cc1)=N[C@@H](CC(=O)OC(C)(C)C)c1nnc(C)n1-2 [NCGC00250412-19] | -135 |
| CC(=O)O[C@H]1C(=O)[C@@]2(C)[C@H]([C@H](OC(=O)c3ccccc3)[C@]3(O)C[C@H](OC(=O)[C@H](O)[C@@H](NC(=O)c4ccccc4)c4ccccc4)C(C)=C1C3(C)C)[C@]1(OC(C)=O)CO[C@@H]1C[C@@H]2O + Cc1sc2c(c1C)C(c1ccc(Cl)cc1)=N[C@@H](CC(=O)OC(C)(C)C)c1nnc(C)n1-2 [NCGC00250412-19] | -144 |
| CC(C)c1ccccc1Cc1cc(C(=O)Nc2ccc(S(=O)(=O)c3ccccc3C(C)(C)C)cc2)c(O)c(O)c1O + Cc1sc2c(c1C)C(c1ccc(Cl)cc1)=N[C@@H](CC(=O)OC(C)(C)C)c1nnc(C)n1-2 [NCGC00250412-19] | -282 |
| Cc1c(CCOc2ccc(C(=O)O)cc2)c2cc(Cl)ccc2n1C(c1ccccc1)c1ccccc1 + Cc1sc2c(c1C)C(c1ccc(Cl)cc1)=N[C@@H](CC(=O)OC(C)(C)C)c1nnc(C)n1-2 [NCGC00250412-19] | -12 |
| CCN(CC)CCOc1ccc(Nc2ncc3cc(-c4c(Cl)cccc4Cl)c(=O)n(C)c3n2)cc1 + Cc1sc2c(c1C)C(c1ccc(Cl)cc1)=N[C@@H](CC(=O)OC(C)(C)C)c1nnc(C)n1-2 [NCGC00250412-19] | -126 |
| C[N+](C)([O-])CCNc1ccc(NCC[N+](C)(C)[O-])c2c1C(=O)c1c(O)ccc(O)c1C2=O + Cc1sc2c(c1C)C(c1ccc(Cl)cc1)=N[C@@H](CC(=O)OC(C)(C)C)c1nnc(C)n1-2 [NCGC00250412-19] | -286 |
| CC(C)=CC[C@@H](O)C1=CC(=O)c2c(O)ccc(O)c2C1=O + Cc1sc2c(c1C)C(c1ccc(Cl)cc1)=N[C@@H](CC(=O)OC(C)(C)C)c1nnc(C)n1-2 [NCGC00250412-19] | -344 |
| Cc1nc(N)ncc1-c1nc(N2CCOCC2)c2sc(C(C)(C)O)cc2n1 + Cc1sc2c(c1C)C(c1ccc(Cl)cc1)=N[C@@H](CC(=O)OC(C)(C)C)c1nnc(C)n1-2 [NCGC00250412-19] | -337 |
| COc1cccc2c1C(=O)c1c(O)c3c(c(O)c1C2=O)C[C@@](O)(C(C)=O)C[C@@H]3O[C@H]1C[C@H](N)[C@H](O)[C@H](C)O1 + Cc1sc2c(c1C)C(c1ccc(Cl)cc1)=N[C@@H](CC(=O)OC(C)(C)C)c1nnc(C)n1-2 [NCGC00250412-19] | -304 |
| CN(C)c1ccc(C(=O)NCCCCCCC(=O)NO)cc1 + Cc1sc2c(c1C)C(c1ccc(Cl)cc1)=N[C@@H](CC(=O)OC(C)(C)C)c1nnc(C)n1-2 [NCGC00250412-19] | -250 |
| CO[C@H]1C(=O)[C@]2(C)[C@@H](OC)C[C@H]3OC[C@@]3(OC(C)=O)[C@H]2[C@H](OC(=O)c2ccccc2)[C@]2(O)C[C@H](OC(=O)[C@H](O)[C@@H](NC(=O)OC(C)(C)C)c3ccccc3)C(C)=C1C2(C)C + Cc1sc2c(c1C)C(c1ccc(Cl)cc1)=N[C@@H](CC(=O)OC(C)(C)C)c1nnc(C)n1-2 [NCGC00250412-19] | -412 |
| COc1nccc(-c2c(-c3ccc(F)cc3)ncn2C2CCNCC2)n1 + Cc1sc2c(c1C)C(c1ccc(Cl)cc1)=N[C@@H](CC(=O)OC(C)(C)C)c1nnc(C)n1-2 [NCGC00250412-19] | -55.9 |
